Source: PubChem (National Center for Advancing Translational Sciences (NCATS))
An excerpt weighted towards active compounds, which were near 2.8% of everything screened.
ATXN viability = viability counter-screen for ATXN expression inhibitors; S2 cells (HEK-293 line with an ATXN2-luciferase reporter) viability, CellTiter-Fluor protease fluorescence, 24 h; Potency, µM (doses to about 56.7 µM), usual class: cytotoxic; 400,000 tested, 0.49% active; also: nearly all actives have a fitted effect of over 40% in size
HepG2 tox-1 = HepG2 cytotoxicity, counter-screen for TGF-b inhibitors | 410,000 tested, 0.76% active | Potency, µM (titrated, usually from 46.1 µM), without a hit: at the top dose activity change, negative = cytotoxicity, hits mostly cytotoxic | HepG2 CAGA-GFP viability, ATP luminescence, 18 h
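CellTiter-Glo luminescence gave cytotoxicity after 18 hours at 37 degrees C. The cells were HepG2 CAGA-GFP in 1% FBS DMEM, stimulated with 500 pg/mL TGF-beta after compound addition. %Activity was normalised to no-cell wells (complete cell-killing) and DMSO (no toxicity), and curves were fitted and classified.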
TGFb SMAD3 inh = blocks TGF-b signaling; HepG2 CAGA-GFP TGF-b/SMAD3 reporter, GFP fluorescence, 18 h; TGF-beta stimulated, 500 pg/mL final; Potency, µM (doses to about 46.1 µM), inactives show top-dose activity, negative = inhibition, hits mostly inhibitors; 410,000 tested, 1.2% active; also: % is scaled to controls: 0 for no effect and ±100 for the full control effect; nearly all actives have a fitted effect of over 65% in size
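Read-out: total well GFP (ex488/em500-530) summed from mean per-cell fluorescence. Cells: HEPG2 CAGA-GFP, 1% FBS DMEM, 18 h at 37 degrees C with 500 pg/mL final TGF-beta. Unstimulated wells served as the full-inhibition control; stimulated DMSO wells = 0%.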
HTT cytoprotect = protects HTT-Q103 PC12 cells, measured by ATP | PC12 HTT-Q103 induced, cytoprotection, ATP luminescence, 40 h | Potency, µM (highest dose often 56.4 µM), without a hit: cytoprotection (ATP increase), most hits filed as activators | 230,000 tested, 0.14% active | AID 1471; also: % of control where 0% means no effect; nearly all actives have a fitted effect of over 45% in size
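Quantitative HTS on tebufenozide-induced (100 nM) PC12 cells expressing HTTQ103 exon 1–GFP; compounds tested as a concentration series; survival measured via cellular ATP.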
HttQ103 aggreg = reduces HttQ103-GFP aggregates in PC12 cells. Potency, µM (top dose mostly 46.1 µM), without a hit: at the top dose activity change, negative = inhibition, most hits filed as inhibitors. AID 1688. 220,000 tested, 1.1% active. PC12 HttQ103-GFP aggregates, Acumen cytometry, 40 h; also: % is scaled to controls: 0 for no effect and ±100 for the full control effect; nearly all actives have a fitted effect of over 60% in size
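Inducible Q103 Huntingtin exon 1–GFP PC12 line, 1500 cells/well in phenol red free DMEM with 5% equine and 5% calf serum. Tebufenozide 100 nM induced expression; compounds titrated; aggregates quantified by cytometry.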
ATXN2 expr inh = reduces ATXN2 reporter expression in HEK-293 cells; Potency, µM (doses to about 57 µM), inactives show at the top dose activity change, negative = inhibition, hits mostly inhibitors; 360,000 tested, 0.72% active; HEK-293 ATXN2-luciferase reporter, luminescence, 24 h; also: % is scaled to controls: 0 for no effect and ±100 for the full control effect; nearly all actives have a fitted effect of over 55% in size
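ATXN2-luciferase reporter cells (luciferase flanked by upstream and downstream ATXN2 gene portions) were treated 24 h at 37 °C with compounds at up to 57 uM. SteadyGlo luminescence gave expression; GF-AFC fluorescence gave viability.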
TGFb confirm = TGF-b pathway inhibition, cherry-pick retest; shares compounds with TGFb SMAD3 inh; HepG2 CAGA-GFP TGF-b reporter, GFP fluorescence, 18 h; cells stimulated with TGF-beta, 500 pg/mL; Potency, µM (series often up to 46.1 µM), inactives show top-dose activity, negative = inhibition, usual class: inhibitors; 1,600 tested, 63% active; AID 720534; also: % is scaled to controls: 0 for no effect and ±100 for the full control effect; nearly all actives have a fitted effect of over 65% in size
HepG2 tox-2 = toxic to HepG2 cells in TGF-b counterscreen; shares compounds with TGFb SMAD3 inh; HepG2 CAGA-GFP viability, ATP luminescence, 18 h; cells stimulated with TGF-beta, 500 pg/mL; Potency, µM (doses to about 46.1 µM), without a hit: at the top dose activity, negative = cytotoxicity, most hits filed as inhibitors; 1,600 tested, 27% active; also: % is scaled to controls: 0 for no effect and ±100 for the full control effect; nearly all actives have a fitted effect of over 70% in size
TGFb CCL64 inh = orthogonal confirmation of TGF-b inhibitors in CCL64 cells; Potency, µM (top dose mostly 46.1 µM), for the others: at the top dose activity, negative = inhibition, hits mostly inhibitors; CCL64 CAGA-GFP reporter, TGF-b stimulated, GFP fluorescence, 18 h; 1,600 tested, 41% active; AID 720536; shares compounds with TGFb SMAD3 inh; also: nearly all actives have a fitted effect of over 65% in size
TGFb COP inh = TGF-b inhibition validated with COP promoter; shares compounds with TGFb SMAD3 inh; HepG2 COP-GFP TGF-b reporter, GFP fluorescence, 18 h; cells stimulated by added recombinant TGF-beta; Potency, µM (doses to about 46.1 µM), for inactives: at the top dose activity, negative = inhibition, actives largely listed as inhibitors; 1,600 tested, 3% active; AID 720537; also: nearly all actives have a fitted effect of over 70% in size
* marks the source's active call; other numbers are inactive results; i = inactive; ? = inconclusive; nt = not tested or not shown; [ ] = dose if it differs, or a comment. Calls follow the shape of the dose curve; as a rule, active = well fitted curve in the direction sought with a large enough effect; inconclusive = small, poorly fitted or top-dose-only effect, or another doubt; inactive = no such curve, though single readings can be large; an effect the other way counts as inactive or inconclusive. Potency is read from the fitted curve at half-maximal effect.

SMILES	ATXN viability	HepG2 tox-1	TGFb SMAD3 inh	HTT cytoprotect	HttQ103 aggreg	ATXN2 expr inh	TGFb confirm	HepG2 tox-2	TGFb CCL64 inh	TGFb COP inh
C=CCNC(=O)c1onc(CSc2ccc(F)cc2)c1C(=O)NCCOC	i	1.9%	?	-22.8%	1.8%	-1.3%	-7.3%	2.2%	12.4%	-0.7%
COc1ccc(CCNC(=O)c2ccc3c(c2)OCO3)cc1	i	17.5%	9.1%	nt	nt	19.4%	nt	nt	nt	nt
O=S(=O)(Nc1ccc(C(O)(C(F)(F)F)C(F)(F)F)cc1)c1cccc2cccnc12	?	-30.4%	17.8µM*	nt	nt	?	14.6µM*	-20.5%	-24.7%	39.5%
Cc1ccc(C(=O)Nc2cccc3[nH]c(C(F)(F)F)nc23)cc1	i	-15.8%	11.2µM*	nt	nt	-36.4%	14.6µM*	?	?	53.8%
NC(N)=N/N=C(/c1ccccc1)c1ccc(O)cc1O	nt	nt	nt	-2.4%[10 µM]	nt	nt	nt	nt	nt	nt
CC1(C)S[C@@H]2[C@H](NC(=O)C(C(=O)Oc3ccc4c(c3)CCC4)c3ccccc3)C(=O)N2[C@H]1C(=O)O (stereo partly specified)	i	nt	nt	nt	nt	nt	nt	nt	nt	nt
CC(=O)Nc1ccc2nc(NC(=O)c3ccc([N+](=O)[O-])o3)sc2c1	i	-0.4%	5.01µM*	nt	nt	2.5%	1.84µM*	20.6µM*	?	20.7%
COc1ccc2c(C)nc(Nc3nc(-c4ccccc4)cc(=O)[nH]3)nc2c1	?	-58.5%	3.98µM*	-92.6%[10 µM]	?	-43.9%	2.31µM*	5.8µM*	?	16.2%
COc1ccc(N=C2C(=Nc3ccc(OC)cc3)N(c3ccc(OC)cc3)C(=S)N2c2ccccc2)cc1	?	-10.9%	-18.9%	-42.7%	-6.4%	30.3%	nt	nt	nt	nt
CCOc1ccc(CCN2C(=S)N([C@@H](Cc3ccc(O)cc3)CN3CCC[C@@H]3CN3C(=S)NC[C@@H]3CC(C)C)C[C@@H]2Cc2ccccc2)cc1	?	-9.6%	?	nt	nt	0.0%	?	-3.2%	?	14.9%
CCc1cc(C(=O)NCCN2Cc3ccccc3OC(c3ccsc3)C2)n(C)n1 (stereo unspecified)	i	nt	nt	nt	nt	nt	nt	nt	nt	nt
NC(=S)N=Nc1c(O)[nH]c2ccccc12	i	24.6%	-1.8%	nt	21.7%	-14.0%	nt	nt	nt	nt
CCC[C@H]1NC(=O)[C@H](C)N(C)C(=O)C(C)(C)C(=O)C(C)NC(=O)[C@H](Cc2ccc(OC)cc2)N(C)C(=O)[C@H](C(C)C)N(C)C(=O)CNC(=O)[C@H](CC(C)C)N(C)C(=O)CNC(=O)[C@H]([C@@H](C)CC)OC(=O)[C@H]1C (stereo partly specified)	?	-7.3%	1.12µM*	nt	nt	?	0.366µM*	?	0.291µM*	95.9%
COc1ccccc1-c1cc2nc(-c3ccccc3)cc(N3CCN(C(=O)c4ccoc4)CC3)n2n1	?	-29.7%	?	nt	nt	?	nt	nt	nt	nt
COc1cc(-c2ccc(Cl)cn2)cc2c1OCCN(C(=O)c1ccccc1-n1cccn1)C2	i	nt	nt	nt	nt	nt	nt	nt	nt	nt
CC(=O)N1CCN(c2ccc(NC(=O)c3ccc([N+](=O)[O-])o3)cc2Cl)CC1	?	i	6.31µM*	nt	nt	-36.3%	4.61µM*	18.4µM*	11.6µM*	-28.1%
O=C(Nc1ccc(F)cc1)Nc1csc2ccccc12	i	-26.9%	14.1µM*	-4.5%[10 µM]	-9.6%[9.22 µM]	13.3%	?	?	?	22.9%
O=S1(=O)CCO[C@H]2CCCC[C@@H]2N1Cc1cccc(F)c1	nt	-1.9%	14.1%	nt	nt	nt	nt	nt	nt	nt
O=C1OCCN1C(=O)[C@H]1[C@H](c2ccccc2)C(c2cccc(Cl)c2)=NN1c1ccc(Br)cc1	nt	-15.4%	?	-126.5%[40.3 µM]	nt	-1.1%	?	-16.8%	22.7%	3.1%
Nc1ncnc2c(C3OC(CO)C(O)C3O)scc12 (stereo unspecified)	?	-86.2%	-121.6%	nt	nt	?	0.0164µM*	0.0731µM*	0.92µM*	42.3%
CC(C)(C(=O)O)c1ccc(C(O)CCCN2CCC(C(O)(c3ccccc3)c3ccccc3)CC2)cc1 (stereo unspecified)	i	-8.8%	7.2%	-53.0%	nt	-0.2%	nt	nt	nt	nt
Clc1ccccc1-c1nnc2sc(CCc3ccccc3)nn12	i	-13.4%	-27.2%	-15.7%[0.074 µM]	-32.5%	-1.2%	nt	nt	nt	nt
COCCN(C(=O)COC(=O)c1ccccc1Nc1ccccc1)c1c(N)n(Cc2ccccc2)c(=O)[nH]c1=O	?	-2.6%	11.2µM*	nt	nt	?	14.6µM*	-28.0%	1.64µM*	20.4%
Cc1cc(Cl)n2c(nc3cc(F)c(F)cc32)c1C#N	?	-27.6%	6.31µM*	-175.9%	2.1%[1.84 µM]	?	1.3µM*	5.8µM*	1.3µM*	18.4µM*
